From PubChem
Rows were chosen to be rich in hits. Some 12% of all compounds tested hit in one or more screens of this group.
Sfp PPTase inh: qHTS Assay for Inhibitors of Bacillus subtilis Sfp phosphopantetheinyl transferase (PPTase); 4'-phosphopantetheinyl transferase ffp (Bacillus subtilis), Q9F4F7; Biochemical Sfp PPTase activity, qHTS; Potency, µM, most hits filed as inhibitors; 3.5% of 310,000 active;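 also: the enzyme is Sfp with the accession as filed and its product quenches rhodamine fluorescence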
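Compounds were incubated with enzyme (final 15 nM) for 15 min at room temperature before substrate addition started the reaction. Fluorescence at 525 nm excitation, 598 nm emission was recorded immediately and after 30 minutes.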
JMJD2A Tudor inh: qHTS Assay for Inhibitors of JMJD2A-Tudor Domain. Lysine-specific demethylase 4A (Homo sapiens), O75164. AlphaScreen JMJD2A-Tudor / H3K4me3 peptide binding. Potency, µM (series often up to 114 µM), hits mostly inhibitors. 4.4% of 390,000 active. AID 504339, 2011; also: nearly all actives have a fitted effect of over 50% in size
L3MBTL1 inh: qHTS Assay for the Inhibitors of L3MBTL1 | Lethal(3)malignant brain tumor-like protein 1 (Homo sapiens), Q9Y468 | AlphaScreen L3MBTL1–H3K9me1 peptide binding | Potency, µM (highest dose often 57.1 µM), usual class: inhibitors | 0.66% of 230,000 active; also: nearly all actives have a fitted effect of over 60% in size
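L3MBTL1 (50 nM) pre-complexed 30 min with biotinylated H3(1-15)K9me1 peptide (75 nM), then compounds added for 30 min at room temperature; AlphaScreen streptavidin donor/nickel chelate acceptor beads (10 ug/mL final) read after 30 min dark incubation.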
HP1b binding inh: HTS for Inhibitors of HP1-beta Chromodomain Interactions with Methylated Histone Tails. AlphaScreen HP1-beta / biotin-H3K9me3 peptide binding. AID 540317, 2011. Chromobox protein homolog 1 (Homo sapiens), P83916. 0.56% of 390,000 active. Potency, µM (doses to about 114 µM), hits mostly inhibitors; also: nearly all actives have a fitted effect of over 70% in size
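AlphaScreen: HP1-beta (50 nM) preformed 30 min with biotin-H3(1-18)K9me3 peptide (50 nM) in PBS pH 7.4, 0.01% Tween-20. Compound added for 30 min at RT, then streptavidin donor/nickel chelate acceptor beads (10 ug/mL) for 30 min.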
BAZ2B inh: qHTS Assay for Inhibitors of BAZ2B | Bromodomain adjacent to zinc finger domain protein 2B (Homo sapiens), Q9UIF8 | AlphaScreen BAZ2B-H3K14Ac peptide displacement | Potency, µM (doses to about 114 µM), most hits filed as inhibitors | 4.4% of 360,000 active; also: nearly all actives have a fitted effect of over 60% in size
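AlphaScreen displacement of biotin-H3(5-23)K14Ac peptide (50 nM final) from BAZ2B (50 nM final) in PBS pH 7.4, 0.01% Tween-20; complex preformed 30 min RT, then compounds (top 110 uM) 30 min RT, beads 20 min dark.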
G9a block: qHTS Assay for Inhibitors of Histone Lysine Methyltransferase G9a; G9a H3K9 monomethylation, AlphaScreen, 2 h; Potency, µM (doses to about 102 µM), actives largely listed as inhibitors; 8.8% of 350,000 active; also: nearly all actives have a fitted effect of over 75% in size
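Enzyme 20 nM + cpd, 15 min RT; add b-H3K9 pep 500 nM / SAM 20 uM; 2 h RT; anti-H3K9me1 Ab 0.5 ug/mL + SA donor / anti-rabbit acceptor beads 20 ug/mL each, 10 min; AlphaScreen read.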
Each line names hits and unclear results; the compound was inactive in the other large screens. Calls follow the shape of the dose curve; as a rule, active = well fitted curve in the direction sought with a large enough effect; inconclusive = small, poorly fitted or top-dose-only effect, or another doubt; inactive = no such curve, though single readings can be large; an effect the other way counts as inactive or inconclusive.

COc1cc(OC)cc(C(=O)Nc2ccc(S(=O)(=O)N3CCCCC3c3cccnc3)cc2)c1 (stereo not given)	none (no result: Sfp PPTase inh, L3MBTL1 inh)
O=C(CSc1cccc2cccnc12)OCC(=O)c1ccccc1	JMJD2A Tudor inh 35µM
CN(C)CCn1c2c(c(SCC(=O)Nc3cccc4ccccc34)nc1=O)CCCC2	G9a block 44.7µM (no result: Sfp PPTase inh)
CCc1ccc2c(c1)/C(=N/N(C)C(=S)NC)C(=O)N2	Sfp PPTase inh inconclusive, JMJD2A Tudor inh inconclusive, HP1b binding inh inconclusive, BAZ2B inh 10µM
OCCc1ccc(O)cc1	none (no result: Sfp PPTase inh)
Cc1nnc(SCC(=O)Nc2ccccc2C(=O)NC2CC2)s1	G9a block 45µM
O=C(O)/C=C/C(=O)Nc1ccccc1SC(F)(F)C(F)(F)C(F)(F)F	Sfp PPTase inh inconclusive, JMJD2A Tudor inh inconclusive, G9a block 45µM
COC(=S)N/C(=N\S(=O)(=O)c1ccc(Cl)cc1)c1ccccc1	Sfp PPTase inh 22.4µM, G9a block 25.1µM (no result: L3MBTL1 inh)
Oc1cccc(/C=N/Nc2cc(N3CCCC3)nc(N3CCCC3)n2)c1	JMJD2A Tudor inh 56µM, HP1b binding inh inconclusive, BAZ2B inh 45µM
Cc1cc(C)[n+]2[nH]c(N)c(N=Nc3ccccc3)c2n1	BAZ2B inh inconclusive, G9a block inconclusive
CC(C)CCNC(=O)C12CN(Cc3ccccc3)CC1C(c1ccc([N+](=O)[O-])cc1)=NO2 (stereo not given)	Sfp PPTase inh 14µM, JMJD2A Tudor inh inconclusive, BAZ2B inh inconclusive, G9a block inconclusive
CCc1cccc(C)c1NC(=O)CN1CCCN(Cc2ccccc2Cl)S1(=O)=O	none (no result: Sfp PPTase inh, L3MBTL1 inh)
CCOc1ccc(N2CC(C(=O)Nc3ccc(OC)c(S(=O)(=O)N4CCCCC4)c3)CC2=O)cc1 (stereo not given)	G9a block 79µM
Cc1ccc(NC(=O)CSc2nnc(C)s2)c(C)c1	none (no result: Sfp PPTase inh, L3MBTL1 inh)
COc1cc(S(=O)(=O)Nc2ccc(C)cc2)ccc1N=Cc1c(C)c(C#N)c(=O)n(C)c1O	G9a block inconclusive
Cc1ccc(CNC(=O)C2CCN(S(=O)(=O)c3cccs3)CC2)cc1	JMJD2A Tudor inh 89µM (no result: L3MBTL1 inh)
COc1ccccc1CN(C)CC(=O)Nc1cccc(S(=O)(=O)N2CCCC2)c1	JMJD2A Tudor inh 0.79µM (no result: Sfp PPTase inh, BAZ2B inh, G9a block)
Cc1ccc2c(c1)-c1nc(-c3ccc4c(c3)NC(=O)CO4)cc(-c3ccccc3)c1CO2	none (no result: Sfp PPTase inh, L3MBTL1 inh)
CCc1sc(C(C2C(=O)CC(C)(C)CC2=O)C2C(=O)CC(C)(C)CC2=O)cc1[N+](=O)[O-]	Sfp PPTase inh 11.2µM, BAZ2B inh inconclusive (no result: G9a block)
Cc1ccc(S(=O)(=O)c2nc(-c3ccc(F)cc3)oc2N2CCOCC2)cc1	G9a block 35.5µM (no result: L3MBTL1 inh)
CC1CN(C(=O)N2CCC(C(=O)NCCC3=CCCCC3)CC2)c2cc(Cl)ccc2O1 (stereo not given)	BAZ2B inh inconclusive (no result: Sfp PPTase inh, L3MBTL1 inh)
CC(C)[C@H](NC(=O)[C@@H]1CSSC[C@H](NC(=O)[C@H](CC(=O)O)NC(=O)[C@H](C)NC(=O)[C@@H](NC(=O)CNC(=O)[C@H](C)N)[C@@H](C)O)C(=O)N[C@@H](Cc2ccccc2)C(=O)N[C@@H](Cc2c[nH]c3ccccc23)C(=O)N[C@@H](CCCCN)C(=O)N[C@@H](Cc2ccc(O)cc2)C(=O)N1)C(=O)O	none (no result: JMJD2A Tudor inh, L3MBTL1 inh, HP1b binding inh, BAZ2B inh, G9a block)
CCOC1=C/C(=C/c2c(N)n3oc(C)cc3nc2=O)C=CC1=O	none (no result: JMJD2A Tudor inh, L3MBTL1 inh, HP1b binding inh)
O=C(C=NNc1ccccc1)c1ccccc1	JMJD2A Tudor inh inconclusive (no result: Sfp PPTase inh, L3MBTL1 inh, BAZ2B inh, G9a block)
CC(=O)c1ccc(N2CCN(CC(=O)N(CC(C)C)c3c(N)n(CC(C)C)c(=O)[nH]c3=O)CC2)cc1	none (no result: L3MBTL1 inh)
COc1ccc(OC)c(CCNC(=O)c2nc(-c3ccc(Cl)cc3)n3c2CCCCC3)c1	JMJD2A Tudor inh 28.2µM, BAZ2B inh 15.8µM, G9a block 14.1µM (no result: Sfp PPTase inh, L3MBTL1 inh)
COc1ccc(-c2nc(CSCC(=O)NCc3ccccc3Cl)c(C)o2)cc1OC	JMJD2A Tudor inh inconclusive, G9a block inconclusive (no result: Sfp PPTase inh, L3MBTL1 inh)
O=C(COC(=O)CN1C(=O)NC2(CCCCC2)C1=O)Nc1cc(F)ccc1F	none (no result: Sfp PPTase inh, BAZ2B inh, G9a block)
O=C(Nc1ccc2oc(-c3cccnc3)nc2c1)c1ccc(-c2cccc(OC(F)(F)F)c2)o1	none (no result: Sfp PPTase inh, L3MBTL1 inh)
O=C1C2=C(C(=O)c3ccccc31)C1O[C@](c3ccsc3)(Cc3c1ccc1ccccc31)O2	BAZ2B inh 11µM (no result: JMJD2A Tudor inh, L3MBTL1 inh, HP1b binding inh)
